Active and inactive are the calls of the source.
Columns and labels:
[1] = biological target: Albumin (Bos taurus) (UniProt P02769); assay: bovine serum albumin binders on microarray, profiling panel, artefact control for SMM control protein annotation, biochemical, small-molecule microarray, Alexa647 label, 635/667 nm fluorescence (AID 1118); details: BSA-A647 binding, fluorescence 635 nm, higher = more signal;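 also: score merges 667 nm emission intensity and signal-to-noise per printed compound spot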
[2] = small-molecule microarray binders of probe aXIP, primary screen, biochemical, NeuroSMM set, 635/667 nm fluorescence (AID 1119); details: higher = more signal, called active from +8 up or from −8 down;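 also: probe is the protein aXip251-270 applied at 1 µg/mL to compound-printed slides; binding of probe to printed compounds measured as 667 nm fluorescence plus signal to noise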
[3] = small-molecule binders of probe aNOTCH3, primary screen, biochemical, small-molecule microarray, 635/667 nm fluorescence (AID 1120); details: higher = more signal;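 also: probe is a biotin-tagged antibody raised against NOTCH3 rather than NOTCH3 protein; score merges spot fluorescence near 667 nm with spot signal to noise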
[4] = small-molecule binders of probe aNOTCH2, primary screen, biochemical, small-molecule microarray, 635/667 nm fluorescence (AID 1121); details: higher = more signal;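 also: score merges feature fluorescence read at 667 nm with its signal to noise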
[5] = biological target: Carbonic anhydrase 2 (Homo sapiens) (UniProt P00918); assay: CAII small-molecule binders, profiling panel, biochemical, small-molecule microarray, Alexa647-labelled CAII (AID 1122); details: CAII-A647 binding fluorescence, higher = more signal
[6] = COS7 lysate on small-molecule microarray, probe aHis, 635 nm (AID 1123); details: COS7 cell lysate, fluorescence, higher = more signal;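 also: z-score combines 667nm fluorescence intensity with signal-to-noise per printed compound spot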
[7] = compound binding in COS7 lysate, probe aLAP1, primary screen, cell lysate, small-molecule microarray (AID 1124); details: probe aLAP1, fluorescence, higher = more signal;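 also: lysate comes from COS7 cells expressing LAP1 and is applied at 0.3 µg/mL; score merges spot fluorescence near 667 nm with signal-to-noise over triplicate slides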
[8] = tested on: Sam68 (KHDRBS1); assay: Sam68 small-molecule binders, primary screen, biochemical, small-molecule microarray, 635 nm fluorescence (AID 1125); details: small-molecule microarray binding, higher = more signal;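 also: score merges 667 nm channel intensity with signal to noise over triplicate slides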
[9] = tested on: Chordin-like protein 2 (CHRDL2); assay: CHRDL2 small-molecule binders, primary screen, biochemical, small-molecule microarray, 635 nm fluorescence (AID 1126); details: small-molecule microarray binding, fluorescence 635 nm; higher = more signal;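 also: printed compound slides probed with Chrdl2 protein at 4 µg/mL for 1 h at 4 C; score merges 667 nm emission intensity with signal to noise over three replicate slides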
[10] = biological target: Concanavalin-A (Canavalia ensiformis) (UniProt P02866); assay: ConA small-molecule binders, primary screen, artefact control for SMM control protein annotation, biochemical, small-molecule microarray, Alexa647 label, 635 nm (AID 1127); details: ConA-A647 binding fluorescence, higher = more signal;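 also: z combines 667 nm emission intensity with signal-to-noise across three replicate slides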
Concanavalin-A (Canavalia ensiformis), sequence (P02866 whole entry, looked up): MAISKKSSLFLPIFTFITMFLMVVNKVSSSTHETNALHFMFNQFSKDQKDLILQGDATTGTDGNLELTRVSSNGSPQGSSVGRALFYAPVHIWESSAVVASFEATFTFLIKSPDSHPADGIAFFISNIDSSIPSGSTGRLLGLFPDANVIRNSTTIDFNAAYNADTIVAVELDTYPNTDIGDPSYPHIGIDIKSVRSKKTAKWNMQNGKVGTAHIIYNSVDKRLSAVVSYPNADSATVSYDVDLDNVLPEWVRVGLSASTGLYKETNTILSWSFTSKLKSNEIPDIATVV

Albumin (Bos taurus), sequence (P02769 whole entry, looked up): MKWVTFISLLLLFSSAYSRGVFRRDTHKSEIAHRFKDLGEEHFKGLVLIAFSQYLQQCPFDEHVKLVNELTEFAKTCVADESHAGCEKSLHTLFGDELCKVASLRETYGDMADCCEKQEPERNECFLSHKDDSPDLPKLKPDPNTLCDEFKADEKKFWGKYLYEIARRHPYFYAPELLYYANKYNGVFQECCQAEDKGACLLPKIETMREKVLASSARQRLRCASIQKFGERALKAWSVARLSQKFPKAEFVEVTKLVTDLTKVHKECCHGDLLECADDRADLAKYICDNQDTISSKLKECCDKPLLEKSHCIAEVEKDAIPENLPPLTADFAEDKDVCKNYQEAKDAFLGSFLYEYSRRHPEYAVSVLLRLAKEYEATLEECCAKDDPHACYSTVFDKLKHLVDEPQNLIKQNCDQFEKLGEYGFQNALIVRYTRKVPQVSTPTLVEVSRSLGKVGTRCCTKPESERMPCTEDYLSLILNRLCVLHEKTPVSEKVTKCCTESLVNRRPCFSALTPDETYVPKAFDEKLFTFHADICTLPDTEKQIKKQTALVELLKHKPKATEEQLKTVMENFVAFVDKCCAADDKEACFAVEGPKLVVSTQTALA

Compound	composite z-score [1]	composite Z-score [2]	composite z-score [3]	composite z-score [4]	composite z-score [5]	composite z-score [6]	composite z-score [7]	composite z-score [8]	composite z-score [9]	composite z-score [10]
CCOC(=O)C1=CC[C@@H](c2ccccc2)N(S(=O)(=O)c2ccc(C)cc2)[C@H]1C=Cc1ccccc1	0.725	0.206 (inactive)	0.0372	-0.0569	0.707	1.03	0.827	0.602	-0.19	0.81
CCOC(=O)C1=C[C@@H](C(C)(C)C)N(S(=O)(=O)c2ccc(C)cc2)[C@H]1c1ccccc1	0.907	0.265 (inactive)	0.176	-0.0836	0.343	0.29	0.931	1.31	-0.196	0.94
COc1ccc(C(=O)Nc2cccc(CN3C(=O)[C@]4(O[C@H](CCn5cc([C@H](O)c6ccccc6)nn5)[C@@H]([Si](C)(C)c5ccc(OC)cc5)[C@@H]4C)c4ccccc43)c2)cc1	-0.215	-0.213 (inactive)	0.0916	-0.0986	0.169	0.18	-0.206	0.962	0.153	0.587
Cc1ccc(S[C@]2(C(=O)NCC(C)C)CC(=O)N(C3Cc4ccccc4C3)[C@@H]2c2ccc(CO)cc2I)cc1	-0.615	-0.211 (inactive)	-0.323	-0.188	0.398	0.554	-0.221	-0.383	-1.65	-0.762
C=C(CCCC)C(=O)CC[C@@H](OC(=O)c1cccnc1)c1ccc(OCCO)cc1	-0.409	0.97 (inactive)	-0.0144	-0.0357	0.718	0.719	0.488	0.947	0.894	0.239
COCCOC(=O)N1C(=O)[C@@]2(c3cc(C#CCCO)ccc31)[C@H](C(N)=O)[C@H]1C(=O)O[C@H](c3ccccc3)[C@H](c3ccccc3)N1[C@@H]2c1ccc(OCCO)cc1	0.489	0.206 (inactive)	0.12	0.0248	0.354	2.21	0.667	1.29	0.618	1.15
C=CCN1C(=O)[C@@]2(O[C@@H](CCO)[C@H]([Si](C)(C)c3ccc(OC)cc3)[C@H]2C)c2cc(N3CCOC3=O)ccc21	0.729	0.0117 (inactive)	-0.0647	-0.127	0.483	-0.617	0.155	0.329	-0.403	0.993
COCCCNC(=O)[C@@]1(Sc2ccc(C)cc2)CC(=O)N(Cc2ccccc2Cl)[C@@H]1c1ccc(CO)cc1I	0.7	-0.0202 (inactive)	-0.145	-0.178	0.809	0.658	-0.47	-1.22	-1.05	-0.556
CCN(CC)c1ccc(N2CC=CC34O[C@@H]5/C=C\CCC(C)OC(=O)C5[C@H]3C(=O)N(C(C)CO)[C@@H]4C2=O)cc1 (stereo not given in full)	-0.739	0.451 (inactive)	-0.24	-0.148	0.42	-0.175	-0.165	-0.0199	0.142	-1.09
C=C(COC)C(=O)CC[C@@H](OC(=O)c1cccnc1)c1ccccc1OCCO	-0.726	0.245 (inactive)	0.0237	-0.0681	0.758	0.105	-0.377	-0.356	0.349	0.484
CN(C)C(=O)[C@@]1(Cc2ccccc2)COC(c2ccc(OCCCO)cc2)=N1	0.66	-0.655 (inactive)	-0.507	-0.308	0.541	2.86	0.178	0.581	0.26	0.113
COCCOC(=O)N1C(=O)[C@@]2(c3cc(C#CCCO)ccc31)[C@H](c1ccccc1OCCO)N1[C@H](c3ccccc3)[C@H](c3ccccc3)OC(=O)[C@H]1[C@@H]2C(=O)N1CCCCCCC1	0.86	0.358 (inactive)	1.39	0.333	0.761	3.2	0.796	1.29	1.05	1.11
CN(C)C(=O)[C@@]1(CCC(=O)OC(C)(C)C)N=C(c2ccc(OCCCO)cc2)O[C@H]1c1ccccc1CN=[N+]=[N-]	1	-0.181 (inactive)	-0.0111	-0.0206	0.825	3.22	0.626	1.29	-0.409	0.613
CS(=O)(=O)CCOC(=O)C1=CC(CCCO)=CC(C2CC2)N(Cc2cccc(OC(F)(F)F)c2)C=C1C(=O)OCCS(C)(=O)=O (stereo not given)	0.42	3.23 (inactive)	0.0311	-0.133	0.751	1.16	-0.0318	1.33	-0.316	0.244
O=C(NCCN1CCOCC1)[C@@H]1c2ccccc2C(=O)N(Cc2ccccc2)[C@H]1c1ccc(CO)cc1	0.16	0.283 (inactive)	-0.272	-0.116	0.688	0.392	-0.274	-0.673	-1.38	0.581
CC(C)=CCCC(C)=CC(O)C1C=CC2C(=O)N(c3ccccc3)C(=O)C2N1Nc1ccccc1F (stereo not given)	0.846	0.0502 (inactive)	0.0258	-0.186	0.662	1.3	0.561	1.13	-0.308	1.14
CCCCC(=O)N(CCN1CCOCC1)[C@@H]1CC(C(=O)NCCO)=C[C@H](Oc2c(I)cc(CO)cc2OC)[C@H]1O	-0.365	-0.18 (inactive)	-0.163	-0.185	-0.142	-0.463	-0.265	0.593	0.459	0.331
C=C(C)[C@@H]1CC=C(C(O)C2C=CC3C(=O)N(c4ccccc4)C(=O)C3N2Nc2ccc(C#N)cc2)CC1 (stereo not given in full)	0.971	0.0421 (inactive)	0.217	0.0963	0.643	2.46	0.429	1.31	0.355	1.16
C=C(C)C1CCC(C(O)C2C=CC3C(=O)N(C)C(=O)C3N2Nc2cc(OC)c(OC)c(OC)c2)CC1 (stereo not given)	0.941	-0.0192 (inactive)	0.263	-0.0598	0.703	1.46	0.0507	1.29	0.464	0.974
CCCCCN1CC=CC23O[C@@H]4C=CCOC(=O)[C@@H]4[C@H]2C(=O)N(CCO)[C@@H]3C1=O (stereo not given in full)	-0.141	0.403 (inactive)	-0.221	-0.14	0.907	1.28	-0.0117	-0.263	-1.33	-0.502
COCCOC(=O)N1C(=O)[C@@]2(c3cc(C#CC4=CCCCC4)ccc31)[C@H](C(=O)N1CCCCCCC1)[C@H]1C(=O)O[C@H](c3ccccc3)[C@H](c3ccccc3)N1[C@@H]2c1ccc(OCCO)cc1	-0.0202	0.196 (inactive)	0.677	0.0424	0.399	0.387	0.722	0.865	0.652	1.11
CC(C)[C@H]1NC(=O)[C@@]23C(=O)N[C@@H](Cc4ccccc4)C2[C@H](C)[C@@]2(C)O[C@H]2C3/C=C/C/C=C\CNC(=O)[C@H](Cc2ccccc2)NC1=O (stereo not given in full)	0.347	0.167 (inactive)	0.204	-0.19	0.318	0.836	0.582	1.29	0.908	0.273
COCCOC(=O)N1C(=O)[C@@]2(c3cc(C#Cc4ccc(OC)cc4)ccc31)[C@H](C(=O)NC[C@H](O)c1ccccc1)[C@H]1C(=O)O[C@H](c3ccccc3)[C@H](c3ccccc3)N1[C@@H]2c1ccc(OCCO)cc1	0.101	-0.014 (inactive)	0.0397	-0.146	0.441	1.72	0.313	1.3	0.195	1.09
C=CCNC(=O)[C@@H]1[C@H]2C(=O)O[C@H](c3ccccc3)[C@H](c3ccccc3)N2[C@H](c2ccc(O)cc2)[C@@]12C(=O)Nc1ccc(C#CCC(C(=O)OC)C(=O)OC)cc12	0.0825	-0.136 (inactive)	-0.0647	-0.0907	0.336	1.52	0.123	1.33	0.231	0.933
CO[C@H]1O[C@H](CO)[C@@H](OC(=O)CCc2ccccc2)[C@H](OC(=O)c2cc3ccccc3[nH]2)[C@H]1OC(=O)c1cc2ccccc2[nH]1	0.777	-0.134 (inactive)	-0.0284	-0.223	0.68	0.78	-0.206	1.22	0.453	1.09
O=c1cccc(-c2ccco2)o1	0.167	0.207 (inactive)	0.0522	-0.127	0.25	0.193	0.462	0.969	1.05	0.495
NC(=O)[C@H]1[C@@H]2C(=O)O[C@@H](c3ccccc3)[C@@H](c3ccccc3)N2[C@@H](c2ccc(O)cc2)[C@]12C(=O)Nc1ccccc12	0.295	0.355 (inactive)	-0.307	-0.173	0.769	-0.115	0.0182	-0.783	-1.22	-0.411
CCOC(=O)C1=CCC(c2ccco2)N(S(=O)(=O)c2ccc(C)cc2)C1 (stereo not given)	0.769	0.204 (inactive)	0.196	0.0006	0.581	1.48	0.509	1.22	0.388	0.956
COCCOC(=O)N1C(=O)[C@@]2(c3cc(C#CCNC(N)=O)ccc31)[C@H](c1ccc(OCCO)cc1)N1[C@H](c3ccccc3)[C@H](c3ccccc3)OC(=O)[C@H]1[C@@H]2C(N)=O	0.319	0.658 (inactive)	0.116	-0.01	0.264	1.13	0.439	1.13	0.457	1.08

— PubChem BioAssay
